The supplement of paper PMC10849652
Targets with a hit are over-represented here; the source holds about 7,900 in all. About 0.6% of all pairs of compound and target were hits. A number with no mark means an inactive call.

What was measured:
Experiment in all cases: log2 fold change, soluble protein after heating vs DMSO (PISA); higher = thermal stabilisation; K562 cells, 10 uM, 30 min; active = over 0.2 and 3.5 SD of the protein, either way, in both replicates (recomputed)
[1] = compound: C1=CC=C(C=C1)[C@H](COC2=CC3=C(C=C2)NC(=O)N3)NC(=O)C4=CC=CN(C4=O)CC5=CC(=C(C=C5)F)F
Procedure, shortened: (§1)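 Soluble protein was defined as the supernatant after 21,000xg for 90 min. It came from K562 cells at 2×10^6 cells/mL given 10 μM compound for 30 min, heated in aliquots for 3 min across 48°C-58°C, pooled, and extracted in PBS with 0.5% NP-40 at 4°C, and was quantified by TMTpro 16plex LC-MS/MS with equalised channel sums. Thermal stability against control samples, from duplicates, is reported as log2 fold change.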

[2] = compound: CC1=C(SC2=C1C(=N[C@H](C3=NN=C(N32)C)CC(=O)N)C4=CC=C(C=C4)Cl)C
Procedure, shortened: as §1

[3] = compound: CC1=C2C(=CC=C1)N=C(N(C2=O)C3=CC=CC=C3C)CN4C=NC5=C(N=CN=C54)N
Procedure, shortened: as §1

[4] = compound: Cc1sc2c(c1C)C(c1ccc(Cl)cc1)=N[C@@H](CC(=O)OC(C)(C)C)c1nnc(C)n1-2
Procedure, shortened: as §1

[5] = compound: c1ccc([C@@H]2C[C@H]2NC2CCNCC2)cc1
Procedure, shortened: as §1

UniProt Q8NF50, sequence (Q8NF50 whole entry, looked up): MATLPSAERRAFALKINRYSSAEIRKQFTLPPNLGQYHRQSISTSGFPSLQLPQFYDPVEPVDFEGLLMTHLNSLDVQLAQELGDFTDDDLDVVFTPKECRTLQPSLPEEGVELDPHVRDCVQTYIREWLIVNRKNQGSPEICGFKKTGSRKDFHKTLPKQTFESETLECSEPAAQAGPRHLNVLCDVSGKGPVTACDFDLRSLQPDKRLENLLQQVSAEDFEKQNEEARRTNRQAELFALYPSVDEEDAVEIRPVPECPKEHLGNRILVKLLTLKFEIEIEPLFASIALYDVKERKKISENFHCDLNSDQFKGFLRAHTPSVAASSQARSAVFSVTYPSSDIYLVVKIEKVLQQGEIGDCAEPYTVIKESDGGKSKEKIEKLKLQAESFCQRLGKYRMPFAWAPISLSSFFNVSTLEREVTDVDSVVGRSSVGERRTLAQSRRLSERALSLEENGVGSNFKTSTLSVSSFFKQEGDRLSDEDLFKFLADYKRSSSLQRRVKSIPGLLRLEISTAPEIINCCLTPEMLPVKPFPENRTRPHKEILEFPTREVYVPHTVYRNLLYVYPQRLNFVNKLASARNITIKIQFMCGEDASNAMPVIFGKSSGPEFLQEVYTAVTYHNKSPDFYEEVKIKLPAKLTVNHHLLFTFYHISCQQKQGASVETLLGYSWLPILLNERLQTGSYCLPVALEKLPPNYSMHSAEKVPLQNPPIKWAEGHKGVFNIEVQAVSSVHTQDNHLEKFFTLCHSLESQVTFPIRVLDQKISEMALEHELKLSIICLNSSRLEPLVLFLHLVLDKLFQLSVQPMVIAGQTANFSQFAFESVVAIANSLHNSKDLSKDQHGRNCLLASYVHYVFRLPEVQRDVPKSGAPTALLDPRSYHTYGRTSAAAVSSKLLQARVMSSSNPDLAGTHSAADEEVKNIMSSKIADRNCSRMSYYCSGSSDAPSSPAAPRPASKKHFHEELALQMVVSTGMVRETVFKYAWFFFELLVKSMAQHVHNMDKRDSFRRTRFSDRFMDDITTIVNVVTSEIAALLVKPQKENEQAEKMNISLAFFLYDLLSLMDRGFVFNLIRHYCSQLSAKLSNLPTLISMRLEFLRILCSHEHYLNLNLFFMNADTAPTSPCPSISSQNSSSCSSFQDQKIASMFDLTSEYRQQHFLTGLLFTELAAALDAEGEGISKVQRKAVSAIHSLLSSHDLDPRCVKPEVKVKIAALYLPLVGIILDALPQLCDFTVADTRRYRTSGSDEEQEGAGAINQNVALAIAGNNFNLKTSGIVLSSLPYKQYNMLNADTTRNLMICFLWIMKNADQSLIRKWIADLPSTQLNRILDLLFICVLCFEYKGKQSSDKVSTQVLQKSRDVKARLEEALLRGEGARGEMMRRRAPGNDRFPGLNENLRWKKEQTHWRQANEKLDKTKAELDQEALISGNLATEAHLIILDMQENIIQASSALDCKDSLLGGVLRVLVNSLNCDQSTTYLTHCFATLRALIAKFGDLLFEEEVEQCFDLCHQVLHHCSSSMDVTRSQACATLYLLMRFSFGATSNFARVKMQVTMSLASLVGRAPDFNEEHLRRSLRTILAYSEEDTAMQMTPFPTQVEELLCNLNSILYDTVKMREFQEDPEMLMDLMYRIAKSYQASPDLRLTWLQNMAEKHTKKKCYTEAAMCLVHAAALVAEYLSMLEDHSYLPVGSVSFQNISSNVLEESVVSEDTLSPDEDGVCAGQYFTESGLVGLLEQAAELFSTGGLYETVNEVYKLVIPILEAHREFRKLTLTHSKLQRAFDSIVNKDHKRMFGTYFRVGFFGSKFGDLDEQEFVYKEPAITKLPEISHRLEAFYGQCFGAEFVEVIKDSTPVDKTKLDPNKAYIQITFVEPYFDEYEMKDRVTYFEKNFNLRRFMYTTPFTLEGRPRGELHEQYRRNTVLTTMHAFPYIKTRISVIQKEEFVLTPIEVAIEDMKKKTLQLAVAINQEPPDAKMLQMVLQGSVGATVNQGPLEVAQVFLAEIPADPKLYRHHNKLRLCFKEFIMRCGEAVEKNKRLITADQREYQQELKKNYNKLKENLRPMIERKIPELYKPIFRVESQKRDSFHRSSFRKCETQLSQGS
UniProt Q6UX07, sequence (Q6UX07 whole entry, looked up): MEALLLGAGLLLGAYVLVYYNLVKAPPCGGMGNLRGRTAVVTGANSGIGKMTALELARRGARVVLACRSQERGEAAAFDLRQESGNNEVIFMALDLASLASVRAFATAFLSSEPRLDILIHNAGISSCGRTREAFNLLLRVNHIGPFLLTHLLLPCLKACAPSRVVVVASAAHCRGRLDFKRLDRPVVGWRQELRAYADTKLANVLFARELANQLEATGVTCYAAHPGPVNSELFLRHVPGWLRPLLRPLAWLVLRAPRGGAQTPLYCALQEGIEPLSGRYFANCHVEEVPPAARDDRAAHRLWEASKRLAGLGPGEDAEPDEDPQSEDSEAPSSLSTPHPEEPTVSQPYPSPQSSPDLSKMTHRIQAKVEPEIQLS
UniProt P23919, sequence (P23919 whole entry, looked up): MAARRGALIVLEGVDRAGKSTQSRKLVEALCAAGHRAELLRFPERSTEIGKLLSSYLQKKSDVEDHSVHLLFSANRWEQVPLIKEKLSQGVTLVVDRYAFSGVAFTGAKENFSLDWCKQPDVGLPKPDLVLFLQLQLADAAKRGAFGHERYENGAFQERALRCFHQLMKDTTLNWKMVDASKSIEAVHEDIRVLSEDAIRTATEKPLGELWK
UniProt Q8TEH3, sequence (Q8TEH3 whole entry, looked up): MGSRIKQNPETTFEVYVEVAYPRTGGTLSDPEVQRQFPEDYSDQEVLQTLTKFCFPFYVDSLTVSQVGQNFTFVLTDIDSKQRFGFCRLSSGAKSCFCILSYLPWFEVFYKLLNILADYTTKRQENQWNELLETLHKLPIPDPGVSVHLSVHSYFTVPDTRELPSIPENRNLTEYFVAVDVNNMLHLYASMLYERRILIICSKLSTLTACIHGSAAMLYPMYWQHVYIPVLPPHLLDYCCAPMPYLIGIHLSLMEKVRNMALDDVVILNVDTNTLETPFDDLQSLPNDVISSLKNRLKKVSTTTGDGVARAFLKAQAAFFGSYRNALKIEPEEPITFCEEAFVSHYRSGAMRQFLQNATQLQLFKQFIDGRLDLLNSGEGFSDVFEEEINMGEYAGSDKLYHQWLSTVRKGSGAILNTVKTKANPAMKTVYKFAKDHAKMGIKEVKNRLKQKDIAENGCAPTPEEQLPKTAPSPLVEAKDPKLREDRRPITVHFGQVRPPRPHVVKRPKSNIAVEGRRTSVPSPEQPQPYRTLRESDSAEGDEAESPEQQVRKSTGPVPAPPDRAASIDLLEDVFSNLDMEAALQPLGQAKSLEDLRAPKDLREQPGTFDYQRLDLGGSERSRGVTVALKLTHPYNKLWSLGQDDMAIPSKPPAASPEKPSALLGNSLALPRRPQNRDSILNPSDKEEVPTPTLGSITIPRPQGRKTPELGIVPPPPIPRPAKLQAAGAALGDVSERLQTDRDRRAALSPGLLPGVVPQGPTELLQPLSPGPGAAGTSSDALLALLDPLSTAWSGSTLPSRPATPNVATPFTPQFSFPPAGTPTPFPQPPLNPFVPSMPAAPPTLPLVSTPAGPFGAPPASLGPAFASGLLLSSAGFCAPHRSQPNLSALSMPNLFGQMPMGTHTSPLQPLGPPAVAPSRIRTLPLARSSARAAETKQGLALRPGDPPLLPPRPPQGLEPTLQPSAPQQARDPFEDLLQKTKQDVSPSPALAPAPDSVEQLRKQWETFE
UniProt Q8NBI2, sequence (Q8NBI2 whole entry, looked up): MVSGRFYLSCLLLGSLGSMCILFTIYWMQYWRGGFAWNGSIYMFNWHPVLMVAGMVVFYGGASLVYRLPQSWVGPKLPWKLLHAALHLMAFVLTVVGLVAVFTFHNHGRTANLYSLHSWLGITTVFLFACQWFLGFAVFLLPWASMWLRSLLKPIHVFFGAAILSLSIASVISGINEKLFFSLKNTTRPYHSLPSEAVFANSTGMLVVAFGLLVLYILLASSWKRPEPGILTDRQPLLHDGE
UniProt Q9BPY3, sequence (Q9BPY3 whole entry, looked up): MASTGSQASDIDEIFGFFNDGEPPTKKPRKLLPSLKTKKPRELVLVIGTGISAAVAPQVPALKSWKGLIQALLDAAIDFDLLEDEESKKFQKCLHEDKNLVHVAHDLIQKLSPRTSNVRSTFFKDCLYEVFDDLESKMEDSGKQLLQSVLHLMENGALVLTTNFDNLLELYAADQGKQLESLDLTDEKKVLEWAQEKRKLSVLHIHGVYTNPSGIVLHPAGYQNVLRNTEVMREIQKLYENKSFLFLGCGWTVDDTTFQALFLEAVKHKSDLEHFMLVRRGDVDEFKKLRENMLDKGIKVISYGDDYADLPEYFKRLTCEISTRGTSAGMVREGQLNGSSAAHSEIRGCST
UniProt Q9H410, sequence (Q9H410 whole entry, looked up): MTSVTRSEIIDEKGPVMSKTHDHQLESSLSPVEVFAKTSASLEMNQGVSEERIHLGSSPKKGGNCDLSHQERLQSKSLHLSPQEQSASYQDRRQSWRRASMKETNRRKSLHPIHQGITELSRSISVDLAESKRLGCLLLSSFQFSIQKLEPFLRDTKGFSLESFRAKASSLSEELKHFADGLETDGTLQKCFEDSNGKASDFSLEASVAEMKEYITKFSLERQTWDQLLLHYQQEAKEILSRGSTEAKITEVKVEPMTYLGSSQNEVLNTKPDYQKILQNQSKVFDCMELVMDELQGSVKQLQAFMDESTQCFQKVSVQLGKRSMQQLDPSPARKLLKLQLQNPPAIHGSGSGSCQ
UniProt Q9BU89, sequence (Q9BU89 whole entry, looked up): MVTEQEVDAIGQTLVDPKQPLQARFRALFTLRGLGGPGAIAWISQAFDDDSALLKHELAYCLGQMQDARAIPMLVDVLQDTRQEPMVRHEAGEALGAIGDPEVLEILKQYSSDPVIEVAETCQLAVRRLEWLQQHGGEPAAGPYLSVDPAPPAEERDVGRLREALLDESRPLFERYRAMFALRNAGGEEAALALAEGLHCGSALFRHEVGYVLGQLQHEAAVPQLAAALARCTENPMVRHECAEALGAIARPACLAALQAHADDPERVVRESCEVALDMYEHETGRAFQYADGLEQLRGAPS

Target	log2 fold change [1]	log2 fold change [2]	log2 fold change [3]	log2 fold change [4]	log2 fold change [5]
EXOC1 (UniProt Q9NV70)	-0.095	0.021	0.121	0.027	-0.075
FAM118B (UniProt Q9BPY3)	-0.276	-0.01	0.208	-0.019	-0.009
DNAAF2 (UniProt Q9NVR5)	0.039	0.02	-0.013	-0.003	0.002
DYNC1I2 isoform 5 (UniProt Q13409)	0.019	0.021	-0.006	-0.033	-0.019
FAM122A (UniProt Q96E09)	0.008	-0.055	-0.022	0.158	0.083
DOHH (UniProt Q9BU89)	0.218	0.072	-0.062	0.031	-0.088
DOCK8 (UniProt Q8NF50)	0.096	-0.223	-0.01	0.152	-0.087
EBNA1BP2 (UniProt Q99848)	0.118	-0.378	-0.269	0.306	-0.045
DBN1 isoform 3 (UniProt Q16643)	0.049	0.019	-0.027	0.044	0.004
DEGS1 (UniProt O15121)	0.083	0.04	-0.001	0.122	0.052
DBR1 (UniProt Q9UK59)	0.023	0	0	0.017	0.057
DCTN1 isoform 4 (UniProt Q14203)	-0.052	-0.021	0.096	0.044	-0.008
DHX16 (UniProt O60231)	-0.024	0.007	0.059	-0.003	0.017
EIF4A1 (UniProt P60842)	-0.043	0.096	0.05	-0.005	-0.042
ERCC2 (UniProt P18074)	0	-0.025	-0.044	-0.104	0.05
FAM193B (UniProt Q96PV7)	-0.115	0.011	-0.103	0.273	-0.115
EEA1 (UniProt Q15075)	0.022	-0.015	0.011	0.021	0.038
CUTA isoform 2 (UniProt O60888)	0.099	0.116	-0.289	-0.123	0.015
DSN1 (UniProt Q9H410)	0.02	0.016	0.059	0.045	-0.054
EVC2 (UniProt Q86UK5)	-0.064	-0.044	-0.141	0.021	0.081
ESS2 (UniProt Q96DF8)	0.04	-0.06	-0.096	0.018	0.075
EIF2S3 (UniProt P41091)	0.008	-0.023	-0.017	0.054	-0.002

Target	log2 fold change [1]	log2 fold change [2]	log2 fold change [3]	log2 fold change [4]	log2 fold change [5]
DCAF16 (UniProt Q9NXF7)	0.06	0.056	0.079	0.032	-0.032
DHCR7 (UniProt Q9UBM7)	-0.061	0	0.093	-0.186	1.06 (active)
DUS3L (UniProt Q96G46)	0.073	0.04	-0.057	-0.007	0.007
DTYMK (UniProt P23919)	-0.064	0.082	-0.02	-0.003	-0.014
CTSS (UniProt P25774)	–	-0.004	-0.033	-0.192	0.037
ELAC1 (UniProt Q9H777)	–	0.123	0.146	–	0.059
DOP1A (UniProt Q5JWR5)	0.203	–	0.049	–	–
FADS1 (UniProt F5GYH4)	-0.216	–	-0.02	-0.036	–
ENTPD7 (UniProt Q9NQZ7)	0.066	–	–	0.173	–
EIF2AK3 (UniProt Q9NZJ5)	-0.473	-0.027	–	-0.196	0.059
DNAJB1 (UniProt P25685)	-0.019	0.015	0.066	-0.003	-0.026
CYP24A1 (UniProt Q07973)	0.17	–	-0.175	0.266	–
DENND1A isoform 6 (UniProt Q8TEH3)	0.152	–	0.146	0.284	–
CYB561A3 isoform 2 (UniProt Q8NBI2)	0.033	-0.009	–	-0.075	0.002
DYRK1A isoform 2 (UniProt Q13627)	-0.062	0.059	0.085	0.026	0.011
DHRS13 (UniProt Q6UX07)	–	0.084	0.099	0.218	-0.14
DDX11 (UniProt Q96FC9)	-0.068	–	0.335	0.059	–
DCP2 (UniProt Q8IU60)	–	-0.121	-0.044	0.077	0.068
EEF1D isoform 3 (UniProt P29692)	–	–	–	-0.694	–
CTNNBL1 (UniProt Q8WYA6)	0.029	–	0.17	–	–
EDRF1 (UniProt Q3B7T1)	0.043	0.245	–	–	-0.061
ELMO1 (UniProt Q92556)	-0.085	–	0.026	–	–

Target	log2 fold change [1]	log2 fold change [2]	log2 fold change [3]	log2 fold change [4]	log2 fold change [5]
FAM117B (UniProt Q6P1L5)	–	0.283	0.116	-0.097	-0.024
DLK1 (UniProt P80370)	–	0.065	0.198	–	0.051
FAM135A (UniProt Q9P2D6)	–	–	0.106	–	–
CWF19L2 (UniProt Q2TBE0)	–	-0.169	–	0.028	0.135
F2RL3 (UniProt Q96RI0)	–	0.175	0.06	-0.197	0.032
DNM2 isoform 4 (UniProt P50570)	0.015	0.065	–	–	-0.022
DNAL1 (UniProt Q4LDG9)	0.146	0.086	-0.264	–	0.03
EIF3J isoform 2 (UniProt O75822)	0.092	–	0.25	0.049	–
ELF1 (UniProt P32519)	–	0.008	–	0.017	0.007
DDX27 (UniProt Q96GQ7)	–	-0.197	-0.157	0.12	-0.046
EEF2K (UniProt O00418)	–	0.001	0.145	–	-0.082
EIF4G1 (UniProt Q04637)	–	-0.032	0.011	0.098	-0.028
DYNC1I2 isoform 2 (UniProt Q13409)	0.028	-0.059	–	-0.068	0.14
DERPC (UniProt P0CG12)	0	–	-0.015	–	–
ENTR1 (UniProt Q96C92)	–	–	0.191	–	–
ERF (UniProt P50548)	–	–	–	-0.515	–
FAM207A (UniProt Q9NSI2)	0.107	–	0.001	0.021	–
EHBP1 (UniProt Q8NDI1)	–	-0.163	–	0.041	0.229
ELOVL7 (UniProt A1L3X0)	–	0.077	–	-0.066	-0.01
DBNL (UniProt Q9UJU6)	–	-0.04	–	–	-0.099
EID1 (UniProt Q9Y6B2)	–	–	–	-0.135	–
